“And” between values parts separate entries of the source, which are not always exact repeats. Equal values may be shown once. Inconclusive results are not listed. Some compounds were tested as several samples or in several runs, with calls that do not always agree. The source made the active and inactive calls. Rule for the calls: active = hit-call score of the fitted dose curve at least 0.9, where 1 is the maximum; inconclusive = response in the unintended direction; inactive = score below 0.9.
What was measured:
[1] = molecular target: human Protein Tyrosine Phosphatase Receptor Type B (PTPRB), PTPRB (gene 5787) (UniProt P23467); assay: NVS_ENZ_hPTPRB: NovaScreen (NVS) Enzymatic Assay for human Protein Tyrosine Phosphatase Receptor Type B (PTPRB) (AID 2283211)
How it was run: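 Recombinant human PTPRB with a fluorescent substrate, product separated by electrophoretic mobility shift; read 1 h after dosing. Primary screen in duplicate at 25 uM; actives then retested in concentration series; loss of signal versus DMSO.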

[2] = molecular target: human Protein Tyrosine Phosphatase Receptor Type C (PTPRC), PTPRC (gene 5788) (UniProt P08575); assay: NVS_ENZ_hPTPRC: NovaScreen (NVS) Enzymatic Assay for human Protein Tyrosine Phosphatase Receptor Type C (PTPRC) (AID 2283212)
How it was run: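 Yeast-extracted human PTPRC used in a cell-free colorimetric enzyme activity read-out, 1 h after dosing. Primary screen in duplicate at 25 uM; actives rerun in concentration-response up to 50 uM, DMSO as baseline.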

Chain of human Protein Tyrosine Phosphatase Receptor Type B (PTPRB), PTPRB (gene 5787) (P23467 whole entry, looked up): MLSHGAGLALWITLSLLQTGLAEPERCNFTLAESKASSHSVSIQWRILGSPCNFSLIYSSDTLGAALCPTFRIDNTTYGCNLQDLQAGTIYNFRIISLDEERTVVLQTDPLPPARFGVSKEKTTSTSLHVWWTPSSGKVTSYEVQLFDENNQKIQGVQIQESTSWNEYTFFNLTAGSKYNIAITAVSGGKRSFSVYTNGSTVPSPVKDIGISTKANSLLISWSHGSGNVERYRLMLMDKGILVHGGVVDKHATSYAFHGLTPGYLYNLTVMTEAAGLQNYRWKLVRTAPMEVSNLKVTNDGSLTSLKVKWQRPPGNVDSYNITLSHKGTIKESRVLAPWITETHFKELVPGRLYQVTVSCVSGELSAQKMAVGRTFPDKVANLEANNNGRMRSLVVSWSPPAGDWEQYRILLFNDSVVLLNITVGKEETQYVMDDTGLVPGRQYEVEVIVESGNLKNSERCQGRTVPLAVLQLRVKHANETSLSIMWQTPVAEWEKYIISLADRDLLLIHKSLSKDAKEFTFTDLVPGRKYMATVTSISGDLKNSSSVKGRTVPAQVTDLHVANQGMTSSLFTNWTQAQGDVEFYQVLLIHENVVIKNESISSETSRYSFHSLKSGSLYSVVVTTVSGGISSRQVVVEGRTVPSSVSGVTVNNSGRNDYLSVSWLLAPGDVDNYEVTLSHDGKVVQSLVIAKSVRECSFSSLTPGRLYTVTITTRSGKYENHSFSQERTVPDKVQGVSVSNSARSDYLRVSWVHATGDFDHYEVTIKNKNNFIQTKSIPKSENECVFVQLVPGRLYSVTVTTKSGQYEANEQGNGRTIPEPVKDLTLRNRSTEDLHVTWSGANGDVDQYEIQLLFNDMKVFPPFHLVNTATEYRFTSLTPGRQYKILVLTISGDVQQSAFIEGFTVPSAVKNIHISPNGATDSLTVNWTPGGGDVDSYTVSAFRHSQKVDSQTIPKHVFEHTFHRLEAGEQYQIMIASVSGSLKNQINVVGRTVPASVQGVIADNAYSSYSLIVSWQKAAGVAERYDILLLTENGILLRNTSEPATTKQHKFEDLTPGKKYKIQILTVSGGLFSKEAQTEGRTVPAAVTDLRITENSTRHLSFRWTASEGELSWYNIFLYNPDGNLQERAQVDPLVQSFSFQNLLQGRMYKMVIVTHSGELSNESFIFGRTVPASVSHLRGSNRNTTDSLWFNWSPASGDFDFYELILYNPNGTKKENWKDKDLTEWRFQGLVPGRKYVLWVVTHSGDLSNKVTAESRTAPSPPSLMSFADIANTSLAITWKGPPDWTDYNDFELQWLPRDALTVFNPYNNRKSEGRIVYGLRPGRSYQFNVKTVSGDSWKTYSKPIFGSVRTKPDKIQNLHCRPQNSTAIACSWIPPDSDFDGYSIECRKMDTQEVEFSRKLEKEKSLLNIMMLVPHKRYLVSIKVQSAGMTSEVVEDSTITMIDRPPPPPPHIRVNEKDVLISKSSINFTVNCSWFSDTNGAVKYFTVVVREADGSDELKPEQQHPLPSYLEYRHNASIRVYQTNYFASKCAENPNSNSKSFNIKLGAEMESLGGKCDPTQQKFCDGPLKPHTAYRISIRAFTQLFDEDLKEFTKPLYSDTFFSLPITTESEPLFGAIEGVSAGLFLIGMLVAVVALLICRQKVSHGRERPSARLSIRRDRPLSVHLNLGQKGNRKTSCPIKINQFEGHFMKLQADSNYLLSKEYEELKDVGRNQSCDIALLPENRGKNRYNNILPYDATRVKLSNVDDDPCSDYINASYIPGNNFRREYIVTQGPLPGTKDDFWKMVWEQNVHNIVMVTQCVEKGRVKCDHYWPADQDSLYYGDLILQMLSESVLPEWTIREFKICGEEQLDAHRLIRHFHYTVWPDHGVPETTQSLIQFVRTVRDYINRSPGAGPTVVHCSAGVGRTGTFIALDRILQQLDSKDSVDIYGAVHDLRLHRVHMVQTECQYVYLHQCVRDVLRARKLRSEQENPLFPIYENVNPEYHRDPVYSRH
Chain of human Protein Tyrosine Phosphatase Receptor Type C (PTPRC), PTPRC (gene 5788) (P08575 whole entry, looked up): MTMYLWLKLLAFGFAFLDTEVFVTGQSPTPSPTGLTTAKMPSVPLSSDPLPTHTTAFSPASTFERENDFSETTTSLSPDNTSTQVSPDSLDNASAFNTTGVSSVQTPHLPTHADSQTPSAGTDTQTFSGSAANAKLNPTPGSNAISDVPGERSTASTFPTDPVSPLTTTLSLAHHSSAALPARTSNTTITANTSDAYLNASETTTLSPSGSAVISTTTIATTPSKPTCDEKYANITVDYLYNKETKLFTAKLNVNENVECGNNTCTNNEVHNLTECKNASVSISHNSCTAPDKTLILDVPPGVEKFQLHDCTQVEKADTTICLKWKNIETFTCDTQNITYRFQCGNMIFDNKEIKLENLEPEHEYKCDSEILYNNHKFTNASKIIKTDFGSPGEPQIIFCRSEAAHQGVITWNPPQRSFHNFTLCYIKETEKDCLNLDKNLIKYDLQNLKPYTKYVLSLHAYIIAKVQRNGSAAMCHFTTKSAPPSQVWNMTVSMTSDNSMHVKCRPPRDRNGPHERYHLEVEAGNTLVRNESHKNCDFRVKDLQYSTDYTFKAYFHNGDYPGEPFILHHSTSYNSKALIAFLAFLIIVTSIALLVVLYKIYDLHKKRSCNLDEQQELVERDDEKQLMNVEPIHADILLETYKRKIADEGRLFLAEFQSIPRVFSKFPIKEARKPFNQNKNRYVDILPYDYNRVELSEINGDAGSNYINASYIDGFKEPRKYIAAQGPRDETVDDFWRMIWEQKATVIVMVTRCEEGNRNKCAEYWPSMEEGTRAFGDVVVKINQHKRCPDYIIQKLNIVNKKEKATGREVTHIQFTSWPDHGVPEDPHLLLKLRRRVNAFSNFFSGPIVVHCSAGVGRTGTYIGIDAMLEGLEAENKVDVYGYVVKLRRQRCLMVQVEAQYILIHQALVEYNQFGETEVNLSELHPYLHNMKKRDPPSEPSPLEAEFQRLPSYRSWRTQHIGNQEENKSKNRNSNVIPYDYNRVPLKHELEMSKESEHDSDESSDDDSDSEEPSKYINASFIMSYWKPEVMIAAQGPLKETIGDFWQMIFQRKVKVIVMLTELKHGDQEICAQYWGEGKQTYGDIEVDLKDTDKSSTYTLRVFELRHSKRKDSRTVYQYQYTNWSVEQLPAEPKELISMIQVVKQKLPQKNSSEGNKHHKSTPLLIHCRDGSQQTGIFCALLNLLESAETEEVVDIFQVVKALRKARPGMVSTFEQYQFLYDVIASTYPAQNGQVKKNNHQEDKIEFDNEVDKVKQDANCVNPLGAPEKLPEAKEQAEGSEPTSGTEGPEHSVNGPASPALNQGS

Compound | outcome [1] | AC50 [1] | AC50 [2]
S=C1NCCN1 | inactive |  | 
CN(C)[C@@H]1C(=O)C(C(N)=O)=C(O)[C@@]2(O)C(=O)C3=C(O)c4c(O)cccc4[C@@](C)(O)[C@H]3[C@H](O)[C@@H]12 | inactive | 29.7 µM (active) and 10.1 µM (active) | 11.4 µM (active)
